# Assay outcomes: PubChem, National Center for Advancing Translational Sciences (NCATS)
# KAT2A inh: qHTS Assay for Inhibitors of GCN5L2. Histone acetyltransferase KAT2A (Homo sapiens), Q92830. AID 504327, 2011. Potency, µM (titrated, usually from 58.9 µM), without a hit: at the highest dose activity change, negative = inhibition, hits mostly inhibitors. 390,000 tested, 0.21% active. GCN5L2 HAT assay, ThioGlo1 CoA-SH fluorescence; also: potency is read from the fitted curve at half-maximal effect; % is scaled to controls: 0 for no effect and ±100 for the full control effect
#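 Compounds, pin-transferred from DMSO stocks, meet 20nM GCN5L2 for 15 min before the reaction begins with H3(1-25) peptide (75uM) and acetyl-CoA (70uM). Thiol-reactive ThioGlo1 reports CoA release over 20 min at room temperature.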
# PLK1 PBD block: qHTS for Inhibitors of PLK1-PDB (polo-like kinase 1 - polo-box domain): Primary Screen; Serine/threonine-protein kinase PLK1 (Homo sapiens), P53350; Plk1 PBD binding of FITC phosphopeptide, fluorescence polarization; Potency, µM, without a hit: max response, negative = inhibition, hits mostly inhibitors; 360,000 tested, 2.8% active; also: potency is read from the fitted curve at half-maximal effect; series mostly up to about 57 µM; % is scaled to controls: 0 for no effect and ±100 for the full control effect; nearly all actives have a fitted effect of over 65% in size
# JMJD2A Tudor: qHTS Assay for Inhibitors of JMJD2A-Tudor Domain; Lysine-specific demethylase 4A (Homo sapiens), O75164; AlphaScreen JMJD2A-Tudor / H3K4me3 peptide binding; Potency, µM (top dose mostly 114 µM), for inactives: at the top dose activity change, negative = inhibition, usual class: inhibitors; 390,000 tested, 4.4% active; AID 504339, 2011; also: potency is read from the fitted curve at half-maximal effect; % is scaled to controls: 0 for no effect and ±100 for the full control effect; nearly all actives have a fitted effect of over 50% in size
# PI5P4K alpha inh: qHTS for Inhibitors of phosphatidylinositol 5-phosphate 4-kinase (PI5P4K). 330,000 tested, 1.2% active. max response, %. PI5P4Kalpha enzyme, ADP-Glo luminescence, 60 min; stronger effect = lower value. Phosphatidylinositol 5-phosphate 4-kinase type-2 alpha (Homo sapiens), P48426; active = max response of -50% or lower; inconclusive = between -30% and -50%; inactive = -30% or higher; also: value at the top dose of about 77 µM; % is scaled to controls: 0 for no effect and ±100 for the full control effect
#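 PI5P4Kalpha ADP-Glo assay; 5 microM ATP final; 60 min RT reaction; HEPES pH 7.4/EGTA/CHAPS, 5% DMSO; controls lacking substrate or enzyme; luminescent end-point.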
# HP1b binding inh: HTS for Inhibitors of HP1-beta Chromodomain Interactions with Methylated Histone Tails; Chromobox protein homolog 1 (Homo sapiens), P83916; AlphaScreen HP1-beta / biotin-H3K9me3 peptide binding; Potency, µM (doses to about 114 µM), for the others: at the highest dose activity change, negative = inhibition, actives largely listed as inhibitors; 390,000 tested, 0.56% active; AID 540317, 2011; also: potency is read from the fitted curve at half-maximal effect; nearly all actives have a fitted effect of over 70% in size
#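 Compound inhibition of the preformed complex between 50 nM HP1-beta and 50 nM biotinylated H3K9me3 peptide was read by AlphaScreen. Buffer was PBS pH 7.4 with 0.01% Tween-20. Incubations ran 30 min at room temperature, with 10 ug/mL donor/acceptor beads.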
# BAZ2B block: qHTS Assay for Inhibitors of BAZ2B. Bromodomain adjacent to zinc finger domain protein 2B (Homo sapiens), Q9UIF8. AlphaScreen BAZ2B-H3K14Ac peptide displacement. Potency, µM (doses to about 114 µM), inactives show at the top dose activity change, negative = inhibition, actives largely listed as inhibitors. 360,000 tested, 4.4% active. AID 504333, 2011; also: potency is read from the fitted curve at half-maximal effect; % is scaled to controls: 0 for no effect and ±100 for the full control effect; nearly all actives have a fitted effect of over 60% in size
#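 Compounds, titrated to a top concentration of 110 uM, were incubated 30 min at room temperature with preformed BAZ2B/acetyl-K14 H3 peptide complex (50 nM each). Proximity signal was measured by AlphaScreen after 20 min with beads.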
# The depositor's hits bear a star; ? = inconclusive; nt = no result shown; [ ] = another dose, or the depositor's remark. Sampled rows, rich in hits. Any-hit rate of the full collection: about 7%. Unless noted, calls follow the shape of the dose curve; as a rule, active = well fitted curve in the direction sought with a large enough effect; inconclusive = small, poorly fitted or top-dose-only effect, or another doubt; inactive = no such curve, though single readings can be large; an effect the other way counts as inactive or inconclusive.
SMILES,KAT2A inh,PLK1 PBD block,JMJD2A Tudor,PI5P4K alpha inh,HP1b binding inh,BAZ2B block
CCC(=O)Nc1ccc(C(=O)NCCCn2ccnc2)cc1,-15%,-9%,-7%,-2,58%,?
O=S(=O)(Nc1cccc2cccnc12)c1ccccc1O,nt,nt,32µM*,nt,nt,nt
CC(C)CNC(=O)C1=CC(c2ccc3c(c2)OCO3)=NS(=O)(=O)N1C,-5%,nt,-6%,nt,45%,2%
COc1ccc(OCC(O)CN2CCCCCC2)cc1 (stereo not drawn),-7%,-3%,4µM*,nt,?,50µM*
CN(CCCC(=O)O)c1ccc(N=Nc2ccc([N+](=O)[O-])cc2)cc1,nt,-26%,22µM*,-26,11µM*,nt
Cc1cc(C)nc(N/N=C/c2sccc2C)n1,-18%,19µM*,13µM*,-53*,1%,-7%
CCC(C)NCCOCCOc1ccc(F)cc1 (stereo not drawn),-4%,0%,3.2µM*,1,?,?
CCN(CC)c1nc(N)c2c(N)n(-c3ccccc3C)c(=S)c(C#N)c2c1C#N,-9%,27µM*,40µM*,?,?,-31%
COc1ccc(NC(=O)c2ccc(COc3ccccc3Br)o2)cc1OC,-3%,-3%,-35%,11,-15%,?
Cc1[nH]c2ccccc2c1/C=N/NC(=O)c1cccc(F)c1,-27%,-16%,-27%,1,23%,-14%
Cc1ccc(OCC(=O)N2CCC(N3CC(C)CC(C)C3)CC2)cc1 (stereo not drawn),-5%,-9%,1.6µM*,-1,?,-37%
Cc1ccc(C2C=C(c3ccccc3)Nc3nc(N4C(=O)CCC4=O)nn32)cc1 (stereo not drawn),?,?,79µM*,-7,13%,50µM*
Oc1cc2c(c(Cl)c1O)CCNCC2c1ccccc1 (stereo not drawn),-3%,-12%,45µM*,?,-10%,nt
O=C(COc1ccccc1)NCc1n[nH]c(=S)n1-c1ccccc1,4%,-1%,8.9µM*,6,40%,-18%
COc1ccc(-n2c(CNC(=O)COc3ccc(Cl)cc3Cl)n[nH]c2=S)cc1,-2%,2%,-6%,8,73%,0%
O=C(NCc1n[nH]c(=S)n1-c1cccc(C(F)(F)F)c1)c1ccc(S(=O)(=O)N2CCCC2)cc1,-6%,-20%,-32%,-9,34%,15%
CSc1ccc(NC(=O)Nc2ccc(C(=O)NCC(=O)O)cc2)cc1,-13%,-17%,56µM*,?,-16%,50µM*
CN1CCN(C(=O)c2ccc3c(c2)N(Cc2c(F)cccc2Cl)C(=O)c2ccccc2S3)CC1,4%,nt,-26%,nt,4%,nt
O=C(COc1ccc(F)cc1)Nc1ccc(S(=O)(=O)N(Cc2ccccc2)c2ccccc2)cc1,-10%,nt,-10%,nt,78%,11%
CCc1ccccc1NC(=O)CSc1ccsc1[N+](=O)[O-],-16%,-28%,?,-57*,-22%,50µM*
CCOc1ccc(CCNC(=O)C2CC=CCC2C(=O)OC(C)C)cc1OCC (stereo not drawn),2%,0%,-2%,7,27%,-2%
Cc1ccc(N2C(SCC(=O)O)=NC(=Nc3cccc(C)c3)C23CCCC3)cc1,-9%,-1%,10µM*,5,14µM*,20µM*
O=C(NCCCN1CCc2ccccc2C1)C1CCN(S(=O)(=O)N2CCC3(CC2)OCCO3)CC1,-3%,-24%,-9%,-7,22%,-12%
C=CCn1c(=O)c2ccccc2n2c(SCC(=O)N(C)C)nnc12,-1%,-6%,-3%,-1,38%,-16%
COc1ccc(-c2nc3ccccc3nc2-c2ccccc2)cc1,-7%,21µM*,29%,-13,80%,94%
SMILES,KAT2A inh,PLK1 PBD block,JMJD2A Tudor,PI5P4K alpha inh,HP1b binding inh,BAZ2B block
CC(Sc1nc2ccc(C(=O)c3ccccc3)cc2[nH]1)C(=O)O (stereo not drawn),0%,-12%,-15%,-52*,37%,-6%
CCCn1c2ccccc2c2cnn(CC(=O)NCCc3ccc(S(N)(=O)=O)cc3)c(=O)c21,-9%,nt,8%,nt,21%,-2%
CCC(C(=O)Nc1ccc(C)c(C)c1)n1c(=O)c(C(F)(F)F)nc2ccccc21 (stereo not drawn),-2%,nt,-6%,nt,10%,4%
CCOc1ccc(CN(C)Cc2cc(=O)oc3cc(C)c(Cl)cc23)cc1,1%,-20%,23%,-1,33%,20%
CCc1ccccc1NC(=O)c1ccc(CN2C(=O)CCn3nc(C)cc32)cc1,-2%,nt,-6%,nt,44%,1%
COc1ccc(C=O)cc1Cn1ccnc1,-5%,-2%,-15%,-4,19%,-9%
CCn1c(CCCOc2ccc(Cl)cc2Cl)n[nH]c1=S,6%,-5%,-23%,-13,34%,-30%
S=C(NCC1CCCO1)N1CCN(c2nc(-c3ccc(Cl)cc3)cs2)CC1 (stereo not drawn),-10%,?,?,12,?,35µM*
Cc1ccc(C(c2c(C)[nH][nH]c2=O)c2c(C)[nH][nH]c2=O)cc1,5%,27µM*,-9%,13,15%,-2%
c1ccc(-n2cnc3ccccc32)nc1,3%,-10%,-7%,-7,32%,9%
CC(CN1CCCC1)OC(=O)c1ccc(Cl)cc1 (stereo not drawn),-2%,-3%,-15%,-3,24%,-6%
Cc1ccc(-c2nc3cccc(C)n3c2Nc2ccc3c(c2)OCO3)o1,-3%,nt,40µM*,nt,?,28µM*
O=C(O)/C(=C\C(=O)c1ccccc1)Nc1ccccc1,-6%,nt,nt,nt,nt,79µM*
Nc1c(Cl)cc(C2=NCCn3c2c2ccc(C(F)(F)F)cc2[n+]3[O-])cc1Cl,-5%,-5%,4.5µM*,-4,18%,?
Cc1c(C)n(Cc2ccccc2)c2ccc(C(=O)NCCN3CCOCC3)cc12,1%,-4%,?,2,7%,?
CC#Cc1cc2c(cc1O)CCC1C2CCC2(C)C(O)CCC12 (stereo not drawn),nt,-16%,79µM*,?,?,nt
Cc1nnsc1C(=O)N1CCN(c2cc(C(F)(F)F)ccn2)CC1,-2%,-7%,-12%,1,32%,-7%
Cc1ccc(NC2=C(N3CCOCC3)C(=O)c3ccccc3C2=O)cc1,-5%,-13%,14µM*,nt,13µM*,14µM*
